Results: PubChem BioAssay

target: Dickkopf-related protein 1 (Homo sapiens) (UniProt O94907); assay: small molecules binding DKK1 protein – biochemical, small-molecule microarray, 635 nm fluorescence scan, primary screen (AID 1106); settings: higher = more signal;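 also: score merges emission near 667 nm with signal to noise over three replicate slides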
Sequence (O94907 whole entry, looked up): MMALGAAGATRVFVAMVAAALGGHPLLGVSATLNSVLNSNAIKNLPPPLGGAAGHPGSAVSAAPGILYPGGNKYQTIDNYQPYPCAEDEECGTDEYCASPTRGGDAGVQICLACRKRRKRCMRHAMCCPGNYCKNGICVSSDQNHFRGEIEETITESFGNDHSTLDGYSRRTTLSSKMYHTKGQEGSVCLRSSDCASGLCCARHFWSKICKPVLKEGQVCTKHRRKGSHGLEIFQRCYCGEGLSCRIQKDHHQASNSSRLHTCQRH

| SMILES | composite z-score |
| --- | --- |
| CCCCC(CC)C(O)C1C=CC2C(=O)N(C)C(=O)C2N1Nc1ccccc1 (configuration not stated) | -0.0617 |
| COC(=O)c1c(CC[C@@H](CO)NC(=O)N2CCC[C@H]2Cn2cc(C3(O)CCCCC3)nn2)oc(C(C)=O)c1C(=O)OC | 0.336 |
| C=CC[C@]1(C(=O)N2CCCCC2)N=C(c2ccc(OCCCO)cc2)O[C@H]1c1ccccc1CN=[N+]=[N-] | 0.263 |
| COC(=O)[C@@]1(Cc2ccccc2)[C@H]2c3cc(C(=O)N4CCCC4)n(CCc4ccccn4)c3C[C@H]2CN1C(=O)c1ccccc1 | -0.37 |
| C=CCNC(=O)[C@@H]1[C@H]2C(=O)O[C@H](c3ccccc3)[C@H](c3ccccc3)N2[C@H](c2ccc(O)cc2)[C@@]12C(=O)N(C(=O)OCCOC)c1ccc(C#CC3=CCCCC3)cc12 | 0.53 |
| COCCOC(=O)N1C(=O)[C@@]2(c3cc(C#CC4(O)CCCCCC4)ccc31)[C@H](C(=O)N1CCc3cc(OC)c(OC)cc3C1)[C@H]1C(=O)O[C@H](c3ccccc3)[C@H](c3ccccc3)N1[C@@H]2c1ccc(OCCO)cc1 | 0.95 |
| C=C(C(=O)CC[C@H](OC(=O)c1ccccc1-c1ccccc1C(=O)O)c1cccc(OCCO)c1)C(C)C | 0.0159 |
| CC(C)c1ccc(NN2C(C(O)c3ccc(F)cc3)C=CC3C(=O)N(c4ccccc4)C(=O)C32)cc1 (configuration not stated) | -0.0647 |
| [N-]=[N+]=Nc1ccccc1C[C@@]1(C(=O)NCCN2CCOCC2)N=C(c2ccc(OCCCO)cc2)O[C@@H]1c1ccccc1N=[N+]=[N-] | 0.136 |
| CCOC(=O)[C@@H]1CCCCN1C(=O)C(=O)OC | 0.333 |
| COc1ccccc1CN1C(=O)c2ccccc2[C@](Cc2ccccc2I)(C(=O)O)[C@@H]1c1ccc(CO)cc1 | 0.441 |
| C=C[C@@H](OC)[C@H](OC(=O)Nc1ccc(OC)cc1)c1ccc(O)c(F)c1 | 0.171 |

test system: Inhibin beta A chain (activin A); assay: small molecules binding activin A – biochemical, small-molecule microarray, 635 nm fluorescence scan, primary screen (AID 1107); settings: INHBA, higher = more signal;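 also: mouse activin A protein probed at 4.33 µg/mL on printed slides; score merges bound-protein fluorescence near 667 nm with spot signal-to-noise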

| SMILES | composite z-score |
| --- | --- |
| O=C1C2C=CC(C(O)C3CC=CCC3)N(Nc3ccccc3)C2C(=O)N1c1ccccc1 (configuration not stated) | 1.68 |
| [N-]=[N+]=Nc1ccccc1C[C@@]1(C(=O)N2CCOCC2)N=C(c2ccc(OCCCO)cc2)O[C@@H]1c1ccccc1 | -0.431 |
| CCC#CCN(Cc1ccccc1Br)[C@H](/C=C/C1CC1)[C@@H](O)Cc1ccccc1 | 0.384 |
| Cc1ccc(F)cc1S(=O)(=O)N[C@@H]1CCN(Cc2ccc(Br)cc2)C1 | 0.359 |
| CC1CC/C=C\[C@H]2OC34C=CCN(C(C)C)C(=O)[C@H]3N(CCO)C(=O)[C@@H]4C2C(=O)O1 (some centres not stated) | -0.372 |
| CCOC(=O)C[C@H]1[C@H](OC(=O)c2cc3ccccc3oc2=O)[C@@H](NC(=O)CC(C)C)c2cc(OCCCO)ccc2N1C(=O)c1ccc2ccccc2n1 | 0.413 |
| [N-]=[N+]=Nc1ccccc1C[C@]1(C(=O)NCCN2CCOCC2)COC(c2ccc(OCCCO)cc2)=N1 | 0.472 |
| COC(=O)[C@]1(CCS(=O)(=O)c2ccccc2)N=C(c2ccc(OCCCO)cc2)O[C@@H]1c1ccccc1N=[N+]=[N-] | 0.199 |
| COc1ccc(CCNC(=O)[C@@H]2c3ccccc3C(=O)N(C3CCCCC3)[C@H]2c2ccc(CO)cc2)cc1 | 0.177 |
| O=C(NCc1ccc(F)cc1)[C@H]1C[C@H]2C(=O)NCC(=O)N2[C@H]1c1ccc(O)cc1 | 0.43 |
| CC(c1ccccc1)C(O)C1C=CC2C(=O)N(C)C(=O)C2N1Nc1ccccc1 (configuration not stated) | 0.965 |
| COc1ccc(C#Cc2ccc3c(c2)[C@]2(C(=O)N3)[C@H](c3ccc(O)cc3)N3[C@H](c4ccccc4)[C@H](c4ccccc4)OC(=O)[C@H]3[C@@H]2C(=O)Nc2nc3ccccc3s2)cc1 | -0.604 |
| CC1=C2[C@@H](CCc3ccccc3)OB(O)C[C@@H]2[C@@H]2C(=O)N(C)C(=O)[C@@H]2C1 | 0.273 |
| COc1cccc(C)c1NC(=O)O[C@H]1[C@H](OC(=O)Nc2ccc3c(c2)OCO3)[C@@H](OC(=O)Nc2ccc3c(c2)OCO3)[C@@H](OC)O[C@@H]1CO | 0.724 |
| CC(C)N1C(=O)c2ccccc2[C@@H](C(=O)NCCN2CCOCC2)[C@@H]1c1ccc(CO)cc1 | -0.0564 |
| CCCCN1CC=CC23O[C@@H]4/C=C\CCCOC(=O)C4[C@H]2C(=O)N(CCO)[C@@H]3C1=O (some centres not stated) | -0.677 |
| CCCNC(=O)[C@@]1(C)c2ccccc2C(=O)N(c2ccc(C)cn2)[C@H]1c1ccc(CO)cc1 | 0.948 |
| N#Cc1ccc(NN2C(C(O)c3ccc(Br)cc3)C=CC3C(=O)N(c4ccccc4)C(=O)C32)cc1 (configuration not stated) | -0.374 |

| SMILES | composite z-score |
| --- | --- |
| O=C(O)[C@@H]1[C@@H]2C(=O)N(c3ccccc3)C(=O)[C@@H]2C[C@@H]1Sc1ccccc1 | 0.656 |
| CCCNC(=O)[C@@H]1c2ccccc2C(=O)N(Cc2ccc(OC(F)(F)F)cc2)[C@H]1c1ccc(CO)cc1 | 0.0914 |
| COCCOC(=O)N1C(=O)[C@@]2(c3cc(C#CCCO)ccc31)[C@H](c1ccc(OCCO)cc1)N1[C@H](c3ccccc3)[C@H](c3ccccc3)OC(=O)[C@H]1[C@@H]2C(=O)Nc1nc2ccccc2s1 | 0.854 |
| CN(C)C(=O)[C@]1(CCC(=O)OC(C)(C)C)N=C(c2ccc(OCCCO)cc2)O[C@@H]1c1ccccc1CN=[N+]=[N-] | 0.418 |
| CCCC=C(CCC)[C@@H](NS(=O)(=O)c1ccc(C(F)(F)F)cc1)c1ccccc1 | 0.388 |
| CCCCC(CC)C(O)C1C=CC2C(=O)N(C)C(=O)C2N1Nc1ccccc1 (configuration not stated) | 0.864 |
| COC(=O)c1c(CC[C@@H](CO)NC(=O)N2CCC[C@H]2Cn2cc(C3(O)CCCCC3)nn2)oc(C(C)=O)c1C(=O)OC | 0.0806 |
| C=CC[C@]1(C(=O)N2CCCCC2)N=C(c2ccc(OCCCO)cc2)O[C@H]1c1ccccc1CN=[N+]=[N-] | 0.851 |
| COC(=O)[C@@]1(Cc2ccccc2)[C@H]2c3cc(C(=O)N4CCCC4)n(CCc4ccccn4)c3C[C@H]2CN1C(=O)c1ccccc1 | 1.11 |
| C=CCNC(=O)[C@@H]1[C@H]2C(=O)O[C@H](c3ccccc3)[C@H](c3ccccc3)N2[C@H](c2ccc(O)cc2)[C@@]12C(=O)N(C(=O)OCCOC)c1ccc(C#CC3=CCCCC3)cc12 | 0.492 |
| COCCOC(=O)N1C(=O)[C@@]2(c3cc(C#CC4(O)CCCCCC4)ccc31)[C@H](C(=O)N1CCc3cc(OC)c(OC)cc3C1)[C@H]1C(=O)O[C@H](c3ccccc3)[C@H](c3ccccc3)N1[C@@H]2c1ccc(OCCO)cc1 | 0.25 |
| C=C(C(=O)CC[C@H](OC(=O)c1ccccc1-c1ccccc1C(=O)O)c1cccc(OCCO)c1)C(C)C | 0.495 |
| CC(C)c1ccc(NN2C(C(O)c3ccc(F)cc3)C=CC3C(=O)N(c4ccccc4)C(=O)C32)cc1 (configuration not stated) | 0.869 |
| [N-]=[N+]=Nc1ccccc1C[C@@]1(C(=O)NCCN2CCOCC2)N=C(c2ccc(OCCCO)cc2)O[C@@H]1c1ccccc1N=[N+]=[N-] | 0.691 |
| CCOC(=O)[C@@H]1CCCCN1C(=O)C(=O)OC | -0.206 |
| COc1ccccc1CN1C(=O)c2ccccc2[C@](Cc2ccccc2I)(C(=O)O)[C@@H]1c1ccc(CO)cc1 | 0.933 |
| C=C[C@@H](OC)[C@H](OC(=O)Nc1ccc(OC)cc1)c1ccc(O)c(F)c1 | 1.07 |
